One may read the inhibition as the drop in the measured response relative to a control, in per cent.

A number with no mark means an inactive call. The source made the active and inactive calls. Cut-off read from the data, not from the text of the source: active = inhibition above about 33%; inactive = the rest.

A short description of the test: compounds suppressing VP16-driven luciferase signal – cell-based, luminescence, high throughput, counter-screen for LRH-1 inverse agonist project (AID 651615). As to conditions: Gal4-VP16 luciferase reporter cells, at 3.6 µM, stronger effect = higher value. For orientation: A counterscreen serves to expose hits that act by an unwanted route or on another target.
For `COc1ccc(NC(=O)COc2ccc(N(C)S(=O)(=O)c3ccc(Cl)cc3)cc2)cc1OC`, the inhibition was 51.1% (active).
Turning to `CCOCC(=O)Nc1ccc(S(=O)(=O)NCCc2ccccc2)cc1`, the inhibition is 11.4%.
The value for `O=C(CCl)N1CCN(C(=O)C2COc3ccccc3O2)CC1` (stereo not given) was -13.5%.
The value for `CC1OC(CC(=O)O)CC2=C1C(=O)c1c(O)cccc1C2=O` (stereo not given) was 95.8% (active); that for `CC[n+]1c(/C=C/c2ccc(N(C)C)cc2)ccc2ccccc21` was 85% (active); that for `COc1ccc(NC(=O)COC(=O)c2cc(S(=O)(=O)N3CCCC3)ccc2O)cc1` was 0.43%.
Under `NS(=O)(=O)c1ccc(O)c(NC(=O)c2ccc([N+](=O)[O-])o2)c1` stands 2.28%; under `Cc1nn(Cc2ccc(Cl)cc2)c(C)c1NC(=O)c1ccc([N+](=O)[O-])cc1`, -3.45%; under `CC(=NNC(=S)N1CCN(c2ccccn2)CC1)c1nccs1`, 44.3% (active).
In the case of `O=C(Nc1ccc2oc(-c3cccnc3)nc2c1)c1ccc([N+](=O)[O-])o1`, the inhibition is -5.53%.
Under `O=C(CN1CCN(c2ncccn2)CC1)N1CCCc2c1c(=O)oc1ccc(O)cc21` stands -33.2%; under `Cc1cc(C)c2c(NC(=O)CCl)nn(C)c2n1`, -39.7%.
For the compound `CCN1C(=O)c2cccc3c(NC(=O)c4ccc(S(=O)(=O)N5CCOCC5)cc4)ccc1c23`, the inhibition was -60.9%.
As for `COc1ccc(NC(=O)CN2C(=O)NC(C)(c3ccc(C)cc3)C2=O)c([N+](=O)[O-])c1` (stereo not given), the inhibition is -9.49%.
Regarding `CCOC(=O)C1CCCN(S(=O)(=O)c2ccc(S(=O)(=O)N(CC)CC)cc2)C1` (stereo not given), the inhibition was 49.5% (active).
The value for `CCn1c(=NC(=O)CCS(=O)(=O)c2ccccc2)sc2cccc(OC)c21` was 69.2% (active); that for `CSc1ccc(COC(=O)c2cc([N+](=O)[O-])ccc2N2CCOCC2)cc1` was 36.6% (active).
For the compound `CCCc1cc(=O)oc2c(C)c(OCC(=O)NC3CC(C)(C)NC(C)(C)C3)ccc12`, the inhibition is 9.82%.
As to `COC(=O)CNc1nc(-c2cccnc2)nc2ccccc12`, the inhibition was -0.85%.
Under `Cc1ccc(NC(=O)CCl)c(C)c1` stands -43.6%.
For the compound `Nc1ccc(Nc2ccncc2[N+](=O)[O-])cc1`, the inhibition is 15.7%.
As for `Nc1nc(-c2ccccc2)c(CCCOc2ccc(NC(=O)CBr)cc2)c(=O)[nH]1`, the inhibition was -15.6%.
Take `CC(CCc1ccccc1)NC(=O)COc1ccc(S(=O)(=O)N2CCOCC2)cc1[N+](=O)[O-]` (stereo not given): the inhibition was 24.5%.
As for `COCCn1c(C)cc(/C=C(\C#N)C(=O)OCC(=O)Nc2ccc(S(N)(=O)=O)cc2)c1C`, the inhibition is -8.79%.
The value for `CC(=O)C(C(C)=O)c1c(Cl)c(O)c(O)c2c(C(=O)c3ccccc3)coc12` was 90.2% (active); that for `Cc1ccc(NC(=O)CSc2sc3c(O)cc(=O)[nH]c3c2C#N)c(F)c1` was -9.48%; that for `CC(=O)Nc1ccc(NC(=O)COC(=O)c2c(C)nn(-c3ccccc3)c2C)cc1` was -22.5%.
The value for `CCN(Cc1ccccc1)c1ccc(/C=N/N2CCOCC2)cc1` was -9.02%.
For `CC1(C)CC(=O)C=C(c2cccs2)C1`, the inhibition is 6.36%.
Take `CCOC(=O)N1CCN(C(=O)CCl)CC1`: the inhibition is -8.13%.
Under `Cc1cc(C(=O)N/N=C/c2ccc([N+](=O)[O-])o2)c(C)o1` stands 3.18%.
The value for `CCOC(=O)N1CCc2cc(OC)c(OC)c3c2c1cc1cc(OC)c(OC)cc13` was -28.7%.
Take `Cc1cc(Br)ccc1NC(=O)CN1C(=O)CCC1=O`: the inhibition was 4.01%.
Turning to `O=C(COc1ccc2c3c(c(=O)oc2c1)CCCC3)NCCN1CCOCC1`, the inhibition is -1.02%.
Regarding `CN(C)S(=O)(=O)c1cccc(C(=O)OCC(=O)Nc2ccc3c(c2)OCCO3)c1`, the inhibition is 10.7%.
In the case of `COc1cc(/C=N/Nc2snc(SC)c2C#N)ccc1O`, the inhibition is -90.8%.
For the compound `C/C=C/c1ccc(OCCOc2ccc(C=O)cc2OC)c(OC)c1`, the inhibition was 2.21%.
The value for `COc1cccc(NC(=O)N(C)C[C@H]2Oc3cc(C#Cc4ccncc4)ccc3S(=O)(=O)N([C@H](C)CO)C[C@H]2C)c1` was -37%; that for `CCOC(=O)c1ccc(Nc2nc(-c3cccnc3)nc3ccccc23)cc1` was 11.4%.
In the case of `O=C(COC(=O)CCN1C(=O)C2CC=CCC2C1=O)NCCc1ccccc1` (stereo not given), the inhibition was 3.03%.

The values are drawn from PubChem BioAssay.
